Source: PubChem BioAssay (EPA / NIEHS)
Records with an inconclusive call do not appear. Calls of active or inactive are those of the source. The calls were made as follows, unless noted: active = hit-call score of the fitted dose curve at least 0.9, where 1 is the maximum; inconclusive = response in the unintended direction; inactive = score below 0.9.

What was measured:
[1] = target: Cellular tumor antigen p53 (Homo sapiens) (UniProt P04637); assay: TOX21_p53_BLA_p2_ratio: Tox21 HCT-116 p53 Agonism Beta-lactamase Assay, Ratio, Phase 2 (AID 2283592)
Procedure, shortened: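 Ratio endpoint: beta-lactamase cleavage of CCF4-AM, blue (460 nm) over green (530 nm). HCT116 reporter line; 16 h treatment, 37C; substrate 2 h RT.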

[2] = target: Cellular tumor antigen p53 (Homo sapiens) (UniProt P04637); assay: TOX21_p53_BLA_p5_ratio: Tox21 HCT-116 p53 Agonism Beta-lactamase Assay, Ratio, Phase 5 (AID 2283599)
Procedure, shortened: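 HCT-116 p53-bla cells (4000/well) plated 5 h, dosed with compound (217-fold DMSO dilution) for 16 h at 37 C; CCF4-AM substrate 2 h at room temperature. Activity is the 460/530 nm emission ratio (405 nm excitation), fitted in gain-of-signal direction versus DMSO.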

[3] = target: Cellular tumor antigen p53 (Homo sapiens) (UniProt P04637); assay: TOX21_p53_BLA_p4_ratio: Tox21 HCT-116 p53 Agonism Beta-lactamase Assay, Ratio, Phase 4 (AID 2283601)
Procedure, shortened: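 HCT-116 p53 beta-lactamase reporter cells (4000/well) preincubated 5 h, then compound (217-fold dilution of DMSO stock) for 16 h at 37C. CCF4-AM substrate added 2 h at room temperature; 460/530 nm emission ratio fitted upward versus DMSO.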

[4] = TOX21_p53_BLA_p5_viability: Viability Assessment in the Tox21 HCT-116 p53 Agonism Beta-lactamase Assay, Phase 5 (AID 2283600)
Procedure, shortened: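 Luciferase-coupled ATP quantitation of cells treated for 16 h (37C, 5% CO2) with test chemicals delivered in DMSO via a 217-fold dilution; 4000 cells/well; reagent incubated 30 min at room temperature before luminescence reading.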

[5] = TOX21_TRB_BLA_Antagonist_Followup_viability: Viability Assessment in the Tox21 Thyroid Hormone Receptor beta Antagonism Beta-lactamase (BLA) Follow-Up Assay (AID 2283961)
Procedure, shortened: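 HEK293T cells stably expressing GAL4-DBD/human TRβ-LBD with UAS-bla reporter, 3,000 cells/well in phenol red-free DMEM, 2% charcoal-stripped FBS. Compounds at 11 concentrations in triplicate, 18 h at 37C/5% CO2; viability by CellTiter-Glo luminescence after 30 min at room temperature.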

[6] = CCTE_Harrill_HTTr_Viability_MCF7: CCTE's 6-hour Cell Viability Assessment for the High-Throughput Transcriptomics (HTTr) Platform, in MCF-7 cells cultured in DMEM + 10% fetal bovine serum, Harrill Lab (AID 2284010; active = hit-call score of the fitted dose curve at least 0.9, where 1 is the maximum; inactive = score below 0.9)
Procedure, shortened: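 Read-out is propidium iodide gain of signal by high-content imaging, reflecting membrane integrity loss. Measurements are taken 6 h after dosing, eight concentrations per chemical, with DMSO serving as baseline for bidirectional curve fitting.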

[7] = CCTE_Harrill_HTTr_Apoptosis_MCF7: CCTE's 6-hour Apoptosis Assessment for the High-Throughput Transcriptomics (HTTr) Platform, in MCF-7 cells cultured in DMEM + 10% fetal bovine serum, Harrill Lab (AID 2284011; active = hit-call score of the fitted dose curve at least 0.9, where 1 is the maximum; inactive = score below 0.9)
Procedure, shortened: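 MCF-7 cells in DMEM + 10% fetal bovine serum were exposed to chemicals for 6 hours over an eight-point dilution series. Caspase-3/7 activation was imaged by high content imaging with CellEvent Caspase 3/7 Green; bidirectional fitting used DMSO as baseline.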

[8] = CCTE_Harrill_HTTr_CellCount_MCF7: CCTE's Cell Proliferation Assessment for the High-Throughput Transcriptomics (HTTr) Platform, Harrill Lab (AID 2284012);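 also: cells exposed to compound for six hours; intended direction is loss of nuclei count meaning fewer cells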
Procedure, shortened: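 Cell count served as viability reporter: loss of Hoechst-stained nuclei, counted by high content imaging, marks decreased growth or survival. Exposure was 6 h in MCF-7 cells across eight concentrations, with DMSO as baseline.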

[9] = system: Brachyury (BRA) Protein Expression, Deisenroth Lab, TBXT (gene 6862); assay: CCTE_Deisenroth_DEVTOX-GLR_legacy_Bra: (Legacy) CCTE's DevTox GLR-Endo Assay Evaluation of Brachyury (BRA) Protein Expression, Deisenroth Lab (AID 2284329; active = hit-call score of the fitted dose curve at least 0.9, where 1 is the maximum; inactive = score below 0.9)
Procedure, shortened: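 Readout: percent Bra+ cells by high-content fluorescence imaging, Bra+ meaning mean intensity 5x BMAD over pluripotent control median. RUES2-GLR cells dosed twice over 48 h differentiation; DMSO-control median subtracted before concentration-response fitting.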

[10] = CCTE_Deisenroth_DEVTOX-GLR_legacy_CellCount: (Legacy) Viability Assessment in CCTE's DevTox GLR-Endo Assay, Deisenroth Lab (AID 2284331; active = hit-call score of the fitted dose curve at least 0.9, where 1 is the maximum; inactive = score below 0.9); details: actives raise or lower the signal
Procedure, shortened: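 Seed RUES2-GLR 24 h; differentiate 48 h, dosing at 0 and 24 h; fix, stain nuclei; image 5 fields/well; count nuclei. Conc. 1 nM - 200 uM, single technical replicate, n=4 experiments; bidirectional fit vs 0.2% DMSO.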

[11] = system: SRY-box transcription factor 17 (SOX17) Protein Expression, Deisenroth Lab, SOX17 (gene 64321); assay: CCTE_Deisenroth_DEVTOX-GLR_legacy_Sox17: (Legacy) CCTE's DevTox GLR-Endo Assay Evaluation of SRY-box transcription factor 17 (SOX17) Protein Expression, Deisenroth Lab (AID 2284341; active = hit-call score of the fitted dose curve at least 0.9, where 1 is the maximum; inactive = score below 0.9); details: actives raise or lower the signal
Procedure, shortened: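 Using the RUES2-GLR line, compounds are tested as 10-point series during 48-h defined-media differentiation. Sox17 reporter fluorescence per cell determines positivity; endpoint is percentage positive, analysed bidirectionally versus DMSO baseline.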

[12] = system: SRY-box transcription factor 2 (SOX2) Protein Expression, Deisenroth Lab, SOX2 (gene 6657); assay: CCTE_Deisenroth_DEVTOX-GLR_legacy_Sox2: (Legacy) CCTE's DevTox GLR-Endo Assay Evaluation of SRY-box transcription factor 2 (SOX2) Protein Expression, Deisenroth Lab (AID 2284346; active = hit-call score of the fitted dose curve at least 0.9, where 1 is the maximum; inactive = score below 0.9)
Procedure, shortened: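 Read-out: fraction of Sox2+ cells by high-content fluorescence imaging of fixed RUES2-GLR cells after 48 h differentiation with two 24 h-spaced exposures. Positivity cutoff 5x BMAD above endoderm control median; 0.2% DMSO median subtracted.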

[13] = system: SRY-box transcription factor 17 (SOX17) Protein Expression, Deisenroth Lab, SOX17 (gene 64321); assay: CCTE_Deisenroth_DEVTOX-GLR_Endo_SOX17: CCTE's DevTox GLR-Endo Assay Evaluation of SRY-box transcription factor 17 (SOX17) Protein Expression, Deisenroth Lab (AID 2284413; active = hit-call score of the fitted dose curve at least 0.9, where 1 is the maximum; inactive = score below 0.9)
Procedure, shortened: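 Human RUES2-GLR cells carrying an inducible fluorescent reporter are differentiated in defined media for 48 h and dosed twice, 24 h apart. After fixation and nuclear staining, imaging yields SOX17+ cell percentage relative to 0.2% DMSO-treated differentiated cells.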

[14] = system: Brachyury (BRA) Protein Expression, TBXT (gene 6862); assay: CCTE_Deisenroth_DEVTOX-GLR_Endo_BRA: CCTE's DevTox GLR-Endo Assay Evaluation of Brachyury (BRA) Protein Expression, Deisenroth Lab (AID 2284417; active = hit-call score of the fitted dose curve at least 0.9, where 1 is the maximum; inactive = score below 0.9)
Procedure, shortened: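 Percent BRA+ (mesoderm) RUES2-GLR cells after 48 h differentiation with two exposures, 1 nM - 200 uM; 0.2% DMSO control subtracted.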

[15] = CCTE_Deisenroth_DEVTOX-GLR_Endo_CellCount: Viability Assessment in CCTE's DevTox GLR-Endo Assay, Deisenroth Lab (AID 2284420; active = hit-call score of the fitted dose curve at least 0.9, where 1 is the maximum; inactive = score below 0.9)
Procedure, shortened: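 RUES2-GLR human pluripotent cells seeded 24 h, then differentiated 48 h with two chemical exposures at 24 h intervals (10-point, 1 nM - 200 uM). Fixed, nuclear-stained, imaged; nuclei counts give % change in cell count versus 0.2% DMSO.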

[16] = system: SRY-box transcription factor 17 (SOX17) Protein Expression, Deisenroth Lab, SOX17 (gene 64321); assay: CCTE_Deisenroth_DEVTOX-GLR_Pluri_SOX17: CCTE's DevTox GLR-Pluri Assay Evaluation of SRY-box transcription factor 17 (SOX17) Protein Expression, Deisenroth Lab (AID 2284427)
Procedure, shortened: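 RUES2-GLR human pluripotent cells were seeded 24 h, then differentiated 48 h in defined media with two chemical exposures 24 h apart (10-point series, 1 nM - 200 uM). Fixed, nuclear-stained cells were imaged; %SOX17+ cells minus 0.2% DMSO control reported.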

[17] = system: SRY-box transcription factor 2 (SOX2) Protein Expression, Deisenroth Lab, SOX2 (gene 6657); assay: CCTE_Deisenroth_DEVTOX-GLR_Pluri_SOX2: CCTE's DevTox GLR-Pluri Assay Evaluation of SRY-box transcription factor 2 (SOX2) Protein Expression, Deisenroth Lab (AID 2284428; active = hit-call score of the fitted dose curve at least 0.9, where 1 is the maximum; inactive = score below 0.9)
Procedure, shortened: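 Human pluripotent RUES2-GLR cells were seeded 24 h, then differentiated 48 h in defined media with two chemical doses at 24-h intervals (10-point, 1 nM–200 uM). Nuclear-stained cells were imaged; SOX2+ cells/cell count gave percent change versus 0.2% DMSO control.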

[18] = system: Brachyury (BRA) Protein Expression, Deisenroth Lab, TBXT (gene 6862); assay: CCTE_Deisenroth_DEVTOX-GLR_Pluri_BRA: CCTE's DevTox GLR-Pluri Assay Evaluation of Brachyury (BRA) Protein Expression, Deisenroth Lab (AID 2284429)
Procedure, shortened: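 RUES2-GLR reporter line; 48 h mesoderm differentiation; two exposures, 24 h apart; 1 nM - 200 uM, 10 points; nuclear stain, high-content imaging, 5 fields/well; endpoint = %BRA+ cells of total count minus 0.2% DMSO; n=4.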

[19] = CCTE_Deisenroth_DEVTOX-GLR_Pluri_CellCount: Viability Assessment in CCTE's DevTox GLR-Pluri Assay Evaluation of Total Cell Counts, Deisenroth Lab (AID 2284430; active = hit-call score of the fitted dose curve at least 0.9, where 1 is the maximum; inactive = score below 0.9)
Procedure, shortened: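 Cytotoxicity readout: fluorescent nuclei counts by high-content imaging, expressed as percent change relative to 0.2% DMSO. Human RUES2-GLR pluripotent line differentiated 48 h, dosed twice at 24-h intervals across 1 nM - 200 uM (10 points).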

Measured: outcome

Cellular tumor antigen p53 (Homo sapiens), sequence (P04637 whole entry, looked up): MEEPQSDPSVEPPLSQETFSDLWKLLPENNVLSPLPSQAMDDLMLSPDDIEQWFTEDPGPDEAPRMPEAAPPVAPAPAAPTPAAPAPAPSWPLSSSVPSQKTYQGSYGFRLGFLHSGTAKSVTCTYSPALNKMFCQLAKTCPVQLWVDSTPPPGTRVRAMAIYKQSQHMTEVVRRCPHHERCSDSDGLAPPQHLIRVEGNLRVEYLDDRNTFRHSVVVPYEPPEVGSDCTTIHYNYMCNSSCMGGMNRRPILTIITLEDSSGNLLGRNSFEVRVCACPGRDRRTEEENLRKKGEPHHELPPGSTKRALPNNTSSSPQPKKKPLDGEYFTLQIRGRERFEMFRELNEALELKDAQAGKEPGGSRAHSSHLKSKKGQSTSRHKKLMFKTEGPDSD

CCCCCCCCCCCCCCC1CO1 (stereo not given)
inactive: [1] | [2] | [3]

O=Cc1ccc(C(=O)O)cc1
inactive: [1] | [4]

O=[N+]([O-])c1c(Cl)cc(Cl)cc1Cl
inactive: [1] | [4]

C#CC(O)CCCCC (stereo not given)
inactive: [1] | [4] | [3]

Cc1nc2ccc(Cl)cc2[nH]1
inactive: [1] | [2] | [3]

CCCCCCCCCCCCCCCC/C=C/C1CC(=O)OC1=O (stereo not given)
inactive: [1] | [2] | [3]

CC(=O)Nc1ccc(OCC(O)CNC(C)C)cc1 (stereo not given)
inactive: [1] | [4] | [3]

N[C@@H](CS)C(=O)O
inactive: [1] | [4] | [3]

CCCN(CCC)C(=O)C(CCC(=O)O)NC(=O)c1ccccc1 (stereo not given)
inactive: [1] | [4] | [3]

CN(C)C=Nc1c(I)cc(I)c(CCC(=O)O)c1I
inactive: [1] | [4]

O=C(O)c1cc2cc(Cc3cccnc3)ccc2o1
inactive: [1] | [4] | [3]

c1ccc2c(c1)Sc1ccccc1N2CCN1CCCC1
inactive: [1] | [2] | [3]

COC(=O)NCCC[Si](OC)(OC)OC
inactive: [1] | [4]

O=C(CS(=O)Cc1ccco1)NC/C=C\COc1cc(CN2CCCCC2)ccn1 (stereo not given)
inactive: [1] | [2] | [3]

C#C[C@]1(O)CC[C@H]2[C@@H]3CCC4=CC(=O)CC[C@@H]4[C@H]3C(=C)C[C@@]21CC
inactive: [1] | [2] | [3] | [5]

CCCCOC(=O)CC#N
inactive: [1] | [4] | [3]

[K+]
inactive: [1] | [2] | [3] | [6] | [7] | [8]

CC(=O)Nc1ncc([N+](=O)[O-])s1
inactive: [1] | [2] | [4] | [3]

CO[C@@]1(NC(=O)C(C(=O)O)c2ccc(O)cc2)C(=O)N2C(C(=O)O)=C(CSc3nnnn3C)CO[C@@H]21 (stereo not given in full)
inactive: [1] | [2] | [4] | [3]

Nc1nc2c(ncn2COCCO)c(=O)[nH]1
not listed: [4] | [5] | [6] | [7] | [8]
inactive: all other assays above

CC(C)C(=O)c1c(C(C)C)nn2ccccc12
inactive: [1] | [2] | [3]

CC(C)S
inactive: [1] | [2] | [4] | [3]
